The values that follow come from PubChem BioAssay (NCI).

Common to all, as to assay: NCI-60 one-dose screen, 48 h (100 = growth as untreated, 0 = no growth, -100 = all killed)
Common to all, as to conditions: 10 µM unless noted

Test [1] concerns NCI-H23 lung.
In test [2] the test system is NCI-H226 lung.
Test [3] relates to NCI-H322M lung.
Test [4] concerns HOP-62 NSCLC.
Test [5] relates to NCI-H460 lung.
The subject of test [6] is NCI-H522 lung.
The test system of test [7] is A549/ATCC NSCLC.
Test [8] relates to 786-0 renal.
The test system of test [9] is COLO 205 colon.
The test system of test [10] is DU-145 prostate.
In test [11] the test system is K-562 leukemia.
Test [12] concerns MALME-3M melanoma.
The test system of test [13] is MDA-MB-231 breast.
Test [14] deals with RXF 393 renal.
The test system of test [15] is SF-268 CNS.
Test [16] concerns SF-295 CNS.
Test [17] relates to SF-539 CNS.
The test system of test [18] is UACC-257 melanoma.
Test [19] relates to M14 melanoma.
Test [20] deals with HCT-15 colon.

Compounds without any hit were thinned out: in the full panel of roughly 83,000, 20% have a hit.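 Single-concentration screen, 48 h exposure, 96-well plates. Endpoint: percent growth. Below 10 = active.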 Unmarked numbers belong to inactive results. Calls of active or inactive are those of the source.

As for `COc1ccc(-c2c(-c3cc(OC)c(OC)c(OC)c3)noc2N)cc1`, the growth was 31.1% in test [1]; 16% in test [2]; 43.2% in test [3]; 41.4% in [4]; 7.26% (active) in test [5]; -28.9% (active) in test [6]. For the same compound, the growth in test [7] is 22.3%; in [8], 20%; in test [9] it was -72% (active); in test [10] it was -3.15% (active); in [11], 11.8%; in test [12] it was 67.5%. Also, the growth in test [13] was 17.1%; in test [14], 26.5%; in [15], 23.8%; in test [16], 8.4% (active); in [17], 19.3%; in [18], 77.5%. Besides, the figures for the growth in [19] and in [20] were 15.2% and 28%, respectively.

For the compound `CC12CCC3C(CCC4CC(=O)/C(=C\O)CC43C)C1CCC(=O)O2` (stereo not given), the growth in test [1] is 98.8%; in test [2] it was 113%; in test [3], 108%; in test [4], 90.9%; in [5], 115%; in [6] it was 108%. The growth was 106% in test [7]; 92.5% in test [8]; 150% in [9]; 115% in test [10]; 104% in test [11]; 124% in [12]. The growth is 111% in test [13]; 141% in test [14]; 108% in test [15]; 109% in test [16]; 111% in test [17]; 115% in test [18]. In addition, the growth in test [19] is 95.2%; in test [20] it was 121%.

In the case of `Cc1cc(C)n(C(=O)c2nn(-c3ccc(Cl)cc3)cc2O)n1`, the growth in test [1] was 9.42% (active); in test [2], 44.9%; in test [3] it was 37.2%; in [4] it was 47.8%; in [5] it was 5.55% (active); in test [6] it was 59.6%. Moreover, the growth is 11.6% in test [7]; 95.7% in test [8]; 106% in test [9]; 30% in test [10]; 6.26% (active) in test [11]; 117% in test [12]. Besides, the growth in test [13] was 77.4%; in test [14], 39.1%; in test [15], 39.9%; in test [16], -4.15% (active); in test [17], 39.1%; in [18], 82.5%. Also, the growth in [19] is 45.7%; in test [20] it was 50.2%.

Consider `O=C(O)c1ccc(NC(=O)c2ccc(Nc3ccnc(C(F)(F)F)c3)cc2)cc1`, for which the growth is 98.4% in test [1]; 100% in test [2]; 121% in [3]; 103% in test [4]; 113% in [5]; 103% in [6]. The growth in test [7] was 103%; in test [8], 103%; in [9], 101%; in [10] it was 106%; in [11], 94.1%; in test [12], 103%. The growth in [13] was 109%; in [14] it was 97.9%; in [15], 98%; in test [16], 108%; in [17] it was 104%; in test [18], 99.6%. For the same compound, the growth in [19] is 107%; in test [20], 92.1%.

With `COc1ccc(-c2cc(Cc3cccs3)c(=O)n(Cn3ccc4ccccc43)n2)cc1`, the growth in test [1] was 105%; in test [2], 104%; in test [3], 110%; in test [4], 105%; in test [5], 115%; in test [6], 95.5%. Moreover, the growth in [7] was 104%; in [8], 110%; in test [9], 110%; in test [10], 110%; in test [11] it was 105%; in test [12] it was 106%. Also, the growth in test [13] was 100%; in [14], 116%; in test [15], 110%; in test [16] it was 101%; in test [17], 101%; in test [18], 103%. For the same compound, the growth is 106% in test [19] and 98.4% in [20].

For the compound `Cc1cc(N2CCOCC2)nc(N2CCOCC2)n1`, the growth in [1] was 94.6%; in test [2] it was 110%; in test [3], 92.2%; in test [4], 82.2%; in test [5], 99.4%; in [6], 78.6%. Moreover, the growth was 98.1% in test [7]; 92.7% in [8]; 118% in test [9]; 117% in test [10]; 112% in test [11]; 107% in test [12]. Besides, the growth is 114% in test [13]; 118% in test [14]; 100% in [15]; 113% in test [16]; 97.5% in test [17]; 105% in test [18]. Moreover, the growth was 105% in test [19] and 102% in [20].
